Unmarked numbers belong to inactive results.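 How the source made its calls: active means viability increase at or above a cutoff of the median across tested compounds plus 3 SD (cut at about 8.5% in these data, passing the limit was not always enough); inconclusive means some gains above the cutoff, reason not given; inactive means the rest.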
assay: doxorubicin toxicity protection in MRP-1 cells – H69AR cells, CellTiter-Glo, duplicate, MRP-1 activator project, pilot screen (AID 807); conditions: H69AR viability with doxorubicin, CellTiter-Glo luminescence; at 10 µM; hits give high values;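 further: compound pretreatment 18-22 h then 72 h combined with doxorubicin; 0% = doxorubicin alone and 100% = vehicle without doxorubicin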

Row | SMILES | viability increase [%]
1 | Cn1cc(SCC(=O)NCC2CCCO2)c2ccccc21 (configuration not stated) | -2.67
2 | Cc1nnc(Sc2nc3c(c(=O)[nH]c(=O)n3C)n2Cc2ccccc2)s1 | -0.33
3 | O=C1CCCCCN1Cc1nnc(SCc2nc3ccccc3s2)n1-c1ccccn1 | -3.45
4 | CCCCC(CC)C(=O)NCCCN1CCN(CCCNC(=O)C(CC)CCCC)CC1 (configuration not stated) | -1.81
5 | c1csc(Cc2nc(-c3ccc(-n4cccc4)cc3)no2)c1 | -0.35
6 | COCCNC(=O)c1cc(-c2ccc(Cl)c(Cl)c2)on1 | -0.93
7 | COc1ccc(-c2nn(-c3ccccc3)cc2C(=O)O)cc1 | -3.69
8 | Cc1cc(NC(=O)Nc2cccc3ccccc23)no1 | -4
9 | O=C(c1ccc2snnc2c1)N1CCCC1 | -0.66
10 | COc1ccccc1NC(=O)c1cccc(S(=O)(=O)N2CCOCC2)c1 | -0.79
11 | COc1ccc(-n2c(Cn3c(=O)sc4ccccc43)nnc2SCC(=O)N2CCOCC2)cc1 | 0.3
12 | O=C(c1cc(-c2cccc(O)c2)on1)N1CCCCC1 | 0.08
13 | Cc1ccc(S(=O)(=O)N(C)Cc2nc(-c3ccc(Br)cc3)no2)cc1 | 0.27
14 | O=C(NCc1ccccc1)c1ccc2c(c1)OCCO2 | -1.83
15 | CCOC(=O)CSc1nnc(Cn2c(=O)sc3ccccc32)n1-c1ccccc1C | -1.07
16 | CCOC(=O)c1sc2nc(NC(=O)C3CC3)sc2c1C | -5.8
17 | O=C(CCCOc1ccccc1)Nc1cccc(C(=O)O)c1 | 0.34
